According to PubChem BioAssay (NCATS):
Several values for one entry are separate records, joined by “and”; a condition that tells them apart may be missing. Identical values can stand only once. Records with an inconclusive call do not appear. A call without a number means that no potency is given here. Values without a mark were called inactive. Activity calls are given as the source filed them. The call rests on the fitted dose curve; in most records, active means well fitted curve in the direction sought with a large enough effect; inconclusive means small, poorly fitted or top-dose-only effect, or another doubt; inactive means no such curve, though single readings can be large; an effect the other way counts as inactive or inconclusive.

Assays:
[1] = target: Cytochrome P450 3A7 (Homo sapiens) (UniProt P24462); experiment: Cytochrome P450 family 3 subfamily A member 7 (CYP3A7) small molecule antagonists: luciferase biochemical qHTS assay (AID 1963596); further: nearly all actives have a fitted effect of over 40% in size
Cytochrome P450 3A7 (Homo sapiens), sequence (P24462 whole entry, looked up): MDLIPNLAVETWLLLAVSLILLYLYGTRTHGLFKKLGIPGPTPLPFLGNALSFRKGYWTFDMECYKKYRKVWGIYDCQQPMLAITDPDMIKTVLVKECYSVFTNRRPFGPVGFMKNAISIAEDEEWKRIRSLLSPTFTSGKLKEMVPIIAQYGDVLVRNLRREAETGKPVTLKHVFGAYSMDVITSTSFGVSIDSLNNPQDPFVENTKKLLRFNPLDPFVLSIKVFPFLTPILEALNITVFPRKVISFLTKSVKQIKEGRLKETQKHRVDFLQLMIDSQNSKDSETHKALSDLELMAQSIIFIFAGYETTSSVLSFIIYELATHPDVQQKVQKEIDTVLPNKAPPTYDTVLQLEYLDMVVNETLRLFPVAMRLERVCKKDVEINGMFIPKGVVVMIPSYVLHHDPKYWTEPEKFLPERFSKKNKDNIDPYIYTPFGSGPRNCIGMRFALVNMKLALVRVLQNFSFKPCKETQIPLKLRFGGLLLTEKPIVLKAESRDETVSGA
Summary of the method: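 Luminescence read-out (relative luminescence units) after 20 min with detection reagent, which stops the reaction. Enzyme, proluciferin substrate and compound preincubated 10 min, RT; NADPH regeneration system then started 1 h reaction. Ketoconazole as positive control.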

[2] = Viability qHTS for spleen associated tyrosine kinase inhibitor (SYKi) naive MV4-11 cells (AID 1963823); further: nearly all actives have a fitted effect of over 40% in size; further: potency means the concentration at half of the fitted maximal effect
Summary of the method: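 qHTS, SYK inhibitor-naive MV4-11; 500 cells/well; 72 hr compound exposure, 37 C; CellTiter-Glo added, 10 min RT; luminescence read.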

[3] = Viability qHTS for spleen associated tyrosine kinase inhibitor (SYKi) drug resistant MV4-11 cells (AID 1963824); further: nearly all actives have a fitted effect of over 35% in size; further: potency means the concentration at half of the fitted maximal effect
Summary of the method: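 SYK-inhibitor-resistant MV4-11 AML cells were seeded at 500 per well onto compound and cultured 72 hours (37 °C, 5% CO2). CellTiter-Glo was then added, and after 10 min at room temperature, luminescence gave viability.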

[4] = Cellular viability qHTS for adrenocortical cancer (ACC) cell line SW-13 (AID 1963989); settings: SW-13 ACC cells viability, CellTiter-Glo, 48 h; activity (max response): stronger effect = lower value;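 further: cells grown in serum-free medium with ITS supplement; nearly all actives have a fitted effect of over 65% in size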
Summary of the method: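 Here, serum-free SW-13 cultures were dosed up to 46 uM. Following 48 h, ATP-dependent luminescence (CellTiter-Glo) reported viable cells, and logistic modeling produced IC50 values.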

[5] = Cellular viability qHTS for adrenocortical cancer (ACC) cell line NCI-H295R (AID 1963990); further: nearly all actives have a fitted effect of over 60% in size
Summary of the method: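 Viability of NCI-H295R after 48 h of treatment (final up to 46 uM) measured through cellular ATP luminescence.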

Compound | Potency [1] | Potency [2] | Potency [3] | activity (max response) [4] [%] | Potency [5]
CC(=O)Nc1ccn(C2COC(COC(=O)c3ccccc3)O2)c(=O)n1 (stereo not given) | inactive | 2310 nM (active) | 1.64 µM (active) | -9.44 | inactive
CC(O)CCCCn1c(=O)c2c(ncn2C)n(C)c1=O (stereo not given) | inactive | inactive | inactive | 7.24 | inactive
CN1N=C(C(N)=O)CCC1=O | inactive | inactive | inactive | 11.7 | inactive
OCCCc1ccccc1 | inactive | inactive | inactive | 4.32 | inactive
Cc1ccc(=O)n(-c2ccccc2)c1 | inactive | inactive | inactive | 13.5 | inactive
CCOC(=O)OC(C)OC1=C(C(=O)Nc2ccccn2)N(C)S(=O)(=O)c2ccccc21 (stereo not given) | inactive | inactive | inactive | 1.88 | inactive
CCOC(=O)c1cccnc1 | inactive | inactive | inactive | 14.3 | inactive
CC(C)(C)C(=O)NCCCC(=O)O | inactive | inactive | inactive | 7.9 | inactive
O=C(NCCCN1CCOCC1)c1ccc(Cl)cc1 | inactive | inactive | inactive | 5.56 | inactive
O=C1O[C@H]([C@@H](O)CO)C(O)=C1O | inactive | inactive | inactive | 0.904 | inactive
O=c1[nH]c(=O)n([C@H]2CCCO2)cc1F | inactive | 14600 nM (active) | 10.6 µM (active) and 9.2 µM (active) | -5.11 | inactive
